Laboratory results taken from PubChem BioAssay (Tox21).
Active and inactive are the calls of the source. Where a call stands in place of a potency, no number is given. Unless noted, calls come from the whole dose curve; as a rule, active = well fitted curve in the direction sought with a large enough effect in the repeat runs; inconclusive = weak or mixed curves; inactive = no such curve, though single readings can be large; an effect the other way counts as inactive or inconclusive.

Experiments:
[1] = qHTS assay to identify small molecule antagonists of the thyroid receptor (TR) signaling pathway - cell viability counter screen (AID 743064); note: nearly all actives have a fitted effect of over 50% in size; note: potency is the fitted concentration of half-maximal effect
Summary of the method: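 GH3.TRE-Luc rat pituitary cells carrying a TRE-luciferase reporter were treated with compound plus 1 nM T3 (final) for 23.5 h at 37 °C. Viability was then read in the same wells by CellTiter-Fluor fluorescence after a further 30 min.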

[2] = qHTS assay to identify small molecule antagonists of the thyroid receptor (TR) signaling pathway (AID 743065); note: nearly all actives have a fitted effect of over 55% in size; note: potency is the fitted concentration of half-maximal effect
Summary of the method: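 GH3.TRE-Luc rat pituitary cells (two TREs driving luciferase) were dosed with compound, then stimulated with 1 nM T3 (final) for 23.5 h at 37 C. ONE-Glo luminescence was the read-out, with CellTiter-Fluor fluorescence as the cytotoxicity counter-screen.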

[3] = test system: thyroid hormone receptor (rat, GH3 cells); assay: qHTS assay to identify small molecule agonists of the thyroid receptor (TR) signaling pathway (AID 743066; calls by dose curve)
[4] = qHTS assay to identify small molecule antagonists of the estrogen receptor alpha (ER-alpha) signaling pathway - cell viability counter screen (AID 743074; calls by dose curve; note: nearly all actives have a fitted effect of over 45% in size)
[5] = qHTS assay to identify small molecule antagonists of the estrogen receptor alpha (ER-alpha) signaling pathway using the BG1 cell line - cell viability counter screen (AID 743081);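 note: compound given together with 17beta-estradiol as the ER stimulus; nearly all actives have a fitted effect of over 45% in size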; note: potency is the fitted concentration of half-maximal effect
Aromatase (Homo sapiens) = Aromatase (Homo sapiens) (UniProt P11511); assay: qHTS assay to identify aromatase inhibitors (AID 743083); note: nearly all actives have a fitted effect of over 55% in size; note: potency is the fitted concentration of half-maximal effect
Aromatase (Homo sapiens), sequence (P11511 whole entry, looked up): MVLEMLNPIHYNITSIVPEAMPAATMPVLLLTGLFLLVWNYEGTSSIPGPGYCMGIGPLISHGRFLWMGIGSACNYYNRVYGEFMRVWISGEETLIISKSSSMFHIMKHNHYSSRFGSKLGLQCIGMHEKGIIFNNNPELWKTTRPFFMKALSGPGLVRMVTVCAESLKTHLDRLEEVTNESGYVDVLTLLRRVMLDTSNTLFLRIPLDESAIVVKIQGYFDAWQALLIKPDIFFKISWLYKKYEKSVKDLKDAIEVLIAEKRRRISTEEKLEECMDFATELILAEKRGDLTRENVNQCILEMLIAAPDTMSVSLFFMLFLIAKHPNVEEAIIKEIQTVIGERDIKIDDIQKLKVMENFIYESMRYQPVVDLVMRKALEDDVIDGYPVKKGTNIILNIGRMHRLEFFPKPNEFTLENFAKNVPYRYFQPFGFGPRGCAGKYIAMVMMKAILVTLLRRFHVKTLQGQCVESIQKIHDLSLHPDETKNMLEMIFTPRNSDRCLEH

[6] = qHTS assay to identify aromatase inhibitors - cell viability counter screen (AID 743084);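 note: cells stimulated with testosterone during compound exposure; nearly all actives have a fitted effect of over 55% in size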; note: potency is the fitted concentration of half-maximal effect
[7] = qHTS assay to identify small molecule that activate the aryl hydrocarbon receptor (AhR) signaling pathway - cell viability counter screen (AID 743086); note: nearly all actives have a fitted effect of over 45% in size; note: potency is the fitted concentration of half-maximal effect
Summary of the method: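 HepG2-AhR-luc (HG2L7.5c1) cells, 4000/well, treated 24 h at 37 C with compound; viability measured as CellTiter-Fluor fluorescence after 30 min in the same wells as the luciferase read.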

[8] = qHTS assay to identify small molecule antagonists of the peroxisome proliferator-activated receptor gamma (PPARg) signaling pathway - cell viability counter screen (AID 743194); note: nearly all actives have a fitted effect of over 55% in size; note: potency is the fitted concentration of half-maximal effect
Summary of the method: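 Cytotoxicity counter screen in PPARg-bla HEK293H cells, same wells as reporter assay. Compounds plus 50 nM rosiglitazone (final) for 17 h at 37 C, then viability read by CellTiter-Glo luminescence.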

[9] = qHTS assay for small molecule agonists of the antioxidant response element (ARE) signaling pathway (AID 743202; active = well fitted activation curve with a large enough effect in the signal ratio in the repeat runs, not every such curve was filed as active; inconclusive = weak or mixed curves, or effect the other way; inactive = no such curve, though single readings can be large or run the other way; the % refers to the signal ratio)
Summary of the method: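 HepG2 ARE-bla cells; 16 h treatment at 37 C; FRET-based beta-lactamase fluorescence read after 2 h substrate incubation at room temperature.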

[10] = qHTS assay for small molecule agonists of the antioxidant response element (ARE) signaling pathway - cell viability counter screen (AID 743203; calls by dose curve; note: nearly all actives have a fitted effect of over 55% in size; note: potency is the fitted concentration of half-maximal effect)
Summary of the method: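 Parallel cytotoxicity read-out for the ARE-bla screen: HepG2 reporter cells, 16 hrs with compounds, then CellTiter-Glo luminescence.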

[11] = qHTS assay for small molecule activators of the heat shock response signaling pathway - cell viability counter screen (AID 743209); note: nearly all actives have a fitted effect of over 50% in size
Summary of the method: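 To flag cytotoxic compounds, HSE-bla HeLa cells plated at 1500 cells/well were dosed for 5 h at 37 C, followed by the reporter FRET read and then CellTiter-Glo, with luminescence recorded 30 min after reagent addition.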

[12] = qHTS assay for small molecule activators of the heat shock response signaling pathway (AID 743210; active = well fitted activation curve with a large enough effect in the signal ratio in the repeat runs, with a control signal flat, not every such curve was filed as active; inconclusive = weak or mixed curves; the % refers to the signal ratio;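 note: HeLa cells with beta-lactamase reporter driven by heat shock elements; series mostly up to about 63 µM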)
Summary of the method: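 Following overnight attachment, HSE-bla HeLa cells received test compounds for 5 h at 37 C; beta-lactamase activity was then detected via FRET substrate fluorescence.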

[13] = molecular target: Peroxisome proliferator-activated receptor gamma (Homo sapiens) (UniProt P37231); assay: qHTS assay to identify small molecule agonists of the peroxisome proliferator-activated receptor gamma (PPARg) signaling pathway (AID 743094; active = well fitted activation curve with a large enough effect in the signal ratio in the repeat runs, not every such curve was filed as active; inconclusive = weak or mixed curves, or effect the other way; inactive = no such curve, though single readings can be large or run the other way; the % refers to the signal ratio)
Peroxisome proliferator-activated receptor gamma (Homo sapiens), sequence (P37231 whole entry, looked up): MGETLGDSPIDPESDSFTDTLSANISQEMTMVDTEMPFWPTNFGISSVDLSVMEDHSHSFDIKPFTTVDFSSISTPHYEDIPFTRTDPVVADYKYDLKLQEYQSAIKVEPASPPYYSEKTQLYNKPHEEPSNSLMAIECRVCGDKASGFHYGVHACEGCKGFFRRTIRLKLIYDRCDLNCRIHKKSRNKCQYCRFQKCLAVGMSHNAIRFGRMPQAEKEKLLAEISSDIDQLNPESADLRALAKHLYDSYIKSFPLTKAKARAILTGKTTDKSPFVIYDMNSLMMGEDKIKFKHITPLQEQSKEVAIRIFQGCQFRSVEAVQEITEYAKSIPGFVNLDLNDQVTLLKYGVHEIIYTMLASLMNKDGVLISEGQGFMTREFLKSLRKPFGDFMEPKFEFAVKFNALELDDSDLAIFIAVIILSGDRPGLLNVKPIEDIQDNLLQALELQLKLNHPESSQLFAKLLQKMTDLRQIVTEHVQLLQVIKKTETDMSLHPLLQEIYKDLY
Summary of the method: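 Fluorescence-based beta-lactamase readout in HEK293H PPARg UAS-bla cells after 17 h compound exposure (37C) and 1 h B/G FRET substrate incubation at room temperature.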

[14] = molecular target: Estrogen receptor (Homo sapiens) (UniProt P03372); assay: qHTS assay to identify small molecule antagonists of the estrogen receptor alpha (ER-alpha) signaling pathway (AID 743069; active = well fitted curve in the direction sought with a large enough effect in the signal ratio in the repeat runs, not every such curve was filed as active; inconclusive = weak or mixed curves, or effect the other way; inactive = no such curve, though single readings can be large or run the other way; the % refers to the signal ratio; note: potency is the fitted concentration of half-maximal effect)
Estrogen receptor (Homo sapiens), sequence (P03372 whole entry, looked up): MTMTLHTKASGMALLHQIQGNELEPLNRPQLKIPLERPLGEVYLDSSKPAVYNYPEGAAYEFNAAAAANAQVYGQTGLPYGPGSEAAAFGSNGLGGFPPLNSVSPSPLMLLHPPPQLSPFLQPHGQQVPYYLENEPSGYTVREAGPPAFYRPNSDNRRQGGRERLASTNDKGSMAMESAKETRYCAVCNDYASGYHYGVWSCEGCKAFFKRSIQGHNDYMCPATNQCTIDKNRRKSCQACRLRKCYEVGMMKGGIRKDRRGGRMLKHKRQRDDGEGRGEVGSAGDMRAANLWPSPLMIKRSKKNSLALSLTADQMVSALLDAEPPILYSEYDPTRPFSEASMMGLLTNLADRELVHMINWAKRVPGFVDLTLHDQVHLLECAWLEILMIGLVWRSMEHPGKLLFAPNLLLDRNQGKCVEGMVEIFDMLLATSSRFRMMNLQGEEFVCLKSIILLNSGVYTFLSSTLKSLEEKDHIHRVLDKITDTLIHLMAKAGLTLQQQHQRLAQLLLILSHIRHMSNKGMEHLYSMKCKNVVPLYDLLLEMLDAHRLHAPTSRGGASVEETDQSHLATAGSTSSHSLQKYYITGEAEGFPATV
Summary of the method: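 In this cell-based reporter format, GripTite HEK293 cells harbouring ER-alpha-UAS-bla were grown overnight with 2% charcoal-stripped FBS, dosed with DMSO-dissolved compounds, then challenged with 17beta-estradiol. After 18 hr at 37C, beta-lactamase activity was detected by FRET fluorescence.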

[15] = molecular target: Estrogen receptor (Homo sapiens) (UniProt P03372); assay: qHTS assay to identify small molecule agonists of the estrogen receptor alpha (ER-alpha) signaling pathway (AID 743075; calls by dose curve)
[16] = molecular target: Estrogen receptor (Homo sapiens) (UniProt P03372); assay: qHTS assay to identify small molecule agonists of the estrogen receptor alpha (ER-alpha) signaling pathway using the BG1 cell line (AID 743079); note: nearly all actives have a fitted effect of over 20% in size
[17] = qHTS assay to identify small molecule antagonists of the estrogen receptor alpha (ER-alpha) signaling pathway using the BG1 cell line (AID 743080; calls by dose curve;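 note: BG1 cells stimulated with 17beta-estradiol alongside compound; series mostly up to about 70 µM; nearly all actives have a fitted effect of over 25% in size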)
Summary of the method: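 Seeding, 24 h rest, compound transfer from DMSO, 17beta-estradiol addition, 21.5 h incubation, CellTiter-Fluor (30 min, 37 C), then ONE-Glo (30 min, room temperature): this sequence was run on BG1-Luc-4E2 reporter cells.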

[18] = molecular target: Aryl hydrocarbon receptor (Homo sapiens) (UniProt P35869); assay: qHTS assay to identify small molecule that activate the aryl hydrocarbon receptor (AhR) signaling pathway (AID 743085);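 note: HG2L7.5c1 human HepG2 liver cells with stably integrated DRE-driven firefly reporter; series mostly up to about 70 µM; nearly all actives have a fitted effect of over 15% in size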
Aryl hydrocarbon receptor (Homo sapiens), sequence (P35869 whole entry, looked up): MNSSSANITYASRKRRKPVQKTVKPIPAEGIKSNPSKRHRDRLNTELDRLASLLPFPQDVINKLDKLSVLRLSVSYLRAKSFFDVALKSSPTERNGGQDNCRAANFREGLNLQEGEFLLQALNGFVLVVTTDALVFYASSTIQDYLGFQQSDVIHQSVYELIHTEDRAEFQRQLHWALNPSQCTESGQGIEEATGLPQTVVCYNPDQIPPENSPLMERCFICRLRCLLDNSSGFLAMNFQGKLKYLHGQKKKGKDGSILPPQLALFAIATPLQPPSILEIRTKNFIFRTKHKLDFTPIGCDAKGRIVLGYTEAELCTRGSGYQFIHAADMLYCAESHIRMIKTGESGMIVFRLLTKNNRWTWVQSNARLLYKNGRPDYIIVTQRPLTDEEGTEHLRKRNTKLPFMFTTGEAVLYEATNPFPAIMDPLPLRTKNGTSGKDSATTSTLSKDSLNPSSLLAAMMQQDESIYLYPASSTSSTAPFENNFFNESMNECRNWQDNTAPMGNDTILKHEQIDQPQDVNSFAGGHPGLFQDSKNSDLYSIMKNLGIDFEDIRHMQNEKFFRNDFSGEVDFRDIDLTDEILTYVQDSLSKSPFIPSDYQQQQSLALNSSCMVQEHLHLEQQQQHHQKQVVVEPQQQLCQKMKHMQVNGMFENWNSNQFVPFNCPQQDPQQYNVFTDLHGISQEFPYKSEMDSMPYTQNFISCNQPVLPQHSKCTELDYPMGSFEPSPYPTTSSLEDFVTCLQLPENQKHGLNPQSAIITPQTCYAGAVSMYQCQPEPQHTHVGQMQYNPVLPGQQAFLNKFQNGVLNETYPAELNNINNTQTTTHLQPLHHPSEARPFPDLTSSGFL
Summary of the method: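 HepG2 cells (HG2L7.5c1) stably carrying a firefly luciferase reporter driven by 20 dioxin responsive elements were exposed to compound for 24 h at 37C after a 5 h settling period; luminescence rise (ONE-Glo) indicated activation.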

[19] = molecular target: Peroxisome proliferator-activated receptor gamma (Homo sapiens) (UniProt P37231); assay: qHTS assay to identify small molecule antagonists of the peroxisome proliferator-activated receptor gamma (PPARg) signaling pathway (AID 743191; calls by dose curve; note: series mostly up to about 63 µM; nearly all actives have a fitted effect of over 30% in size)
Summary of the method: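 GeneBLAzer PPARg UAS-bla HEK293H cells, 5 h post-plating, exposed to compounds 17 h at 37C. LiveBLAzer B/G FRET substrate added for 1 h at room temperature; beta-lactamase reporter read by fluorescence intensity.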

SMILES | Potency [1] | Potency [2] | Potency [3] | Potency [4] | Potency [5] | Potency (Aromatase (Homo sapiens)) | Potency [6] | Potency [7] | Potency [8] | Potency [9] | Potency [10] | Potency [11] | Potency [12] | outcome [13] | Potency [14] | Potency [15] | Potency [16] | Potency [17] | Potency [18] | Potency [19]
CCCCCC | inactive | inactive | inactive | inactive | inactive | inactive | inactive | inactive | inactive | inactive | inactive | inactive | inactive | – | – | – | – | – | – | –
CC1CCCO1 (centres undefined) | inactive | inactive | inactive | inactive | inactive | inactive | inactive | inactive | inactive | – | inactive | inactive | inactive | inactive | – | – | – | – | – | –
O[C@@H](CNC[C@H](O)[C@H]1CCc2cc(F)ccc2O1)[C@@H]1CCc2cc(F)ccc2O1 | 10.6 µM (active) | 9.44 µM (active) | – | inactive | – | 33.5 µM (active) | – | 26.6 µM (active) | 29.8 µM (active) | – | 21.1 µM (active) | inactive | inactive | – | 26.8 µM [inconclusive] (active) | inactive | inactive | inactive | inactive | –
O=C(O)CCCc1c[nH]c2ccccc12 | inactive | inactive | inactive | inactive | inactive | inactive | inactive | inactive | inactive | inactive | – | inactive | inactive | inactive | – | – | – | – | – | inactive
CC(CN(CCN(CC(C)OCCO)CC(C)OCCO)CC(C)OCCO)OCCO (centres undefined) | inactive | inactive | inactive | inactive | inactive | inactive | inactive | inactive | 37.5 µM (active) | – | 33.1 µM (active) | inactive | inactive | inactive | – | – | – | – | – | –
Cc1c(C2(c3cc(Br)c(O)c(Br)c3C)OS(=O)(=O)c3ccccc32)cc(Br)c(O)c1Br | 42 µM (active) | 21 µM (active) | inactive | – | 11.8 µM (active) | 16.7 µM (active) | 18.8 µM (active) | 10.5 µM (active) | inactive | – | – | inactive | inactive | inactive | – | – | – | – | inactive | inactive
CCCCCCOC(=O)CCCCC | inactive | inactive | inactive | inactive | inactive | inactive | inactive | inactive | inactive | inactive | inactive | inactive | inactive | inactive | – | – | – | – | – | inactive
CC[C@H]1OC(=O)[C@H](C)[C@@H](O[C@H]2C[C@@](C)(OC)[C@@H](O)[C@H](C)O2)[C@H](C)[C@@H](O[C@@H]2O[C@H](C)C[C@H](N(C)C)[C@H]2O)[C@](C)(O)C[C@@H](C)C(=O)[C@H](C)[C@@H](O)[C@]1(C)O | inactive | inactive | inactive | inactive | inactive | inactive | inactive | inactive | inactive | inactive | – | – | inactive | inactive | – | – | – | – | – | –
CCCCCCC(O)CCCCCCCCCCC(=O)OC (centres undefined) | inactive | inactive | inactive | inactive | inactive | – | – | inactive | – | inactive | inactive | inactive | – | – | – | – | – | – | – | –
O=C(O)/C=C/c1ccc(O)c(O)c1 | inactive | inactive | inactive | inactive | inactive | inactive | – | inactive | inactive | – | inactive | inactive | inactive | inactive | – | – | – | – | inactive | –
C=C(C)c1ccccc1 | inactive | inactive | inactive | inactive | inactive | – | – | inactive | inactive | inactive | inactive | inactive | inactive | – | – | – | – | – | – | –
CCC(=O)OCc1ccc(OC)cc1 | inactive | inactive | inactive | inactive | inactive | – | – | inactive | inactive | – | inactive | inactive | – | – | – | – | – | – | – | –
O=C1OC[C@H](Cc2cccc(O)c2)[C@H]1Cc1cccc(O)c1 | inactive | inactive | inactive | inactive | inactive | inactive | inactive | inactive | – | inactive | inactive | inactive | inactive | inactive | – | – | – | – | – | inactive
Cc1c[nH]c2ccccc12 | inactive | inactive | inactive | inactive | inactive | inactive | inactive | inactive | inactive | – | inactive | inactive | inactive | inactive | – | – | – | – | – | –
CC(=O)OCC(=O)[C@@]1(OC(C)=O)[C@@H](C)C[C@H]2[C@@H]3C[C@H](F)C4=CC(=O)C=C[C@]4(C)[C@@]3(F)[C@@H](O)C[C@@]21C | inactive | inactive | inactive | inactive | inactive | inactive | – | inactive | inactive | inactive | inactive | inactive | inactive | inactive | – | – | – | – | inactive | –
Nc1ccc(F)cc1 | inactive | inactive | inactive | – | inactive | inactive | inactive | inactive | inactive | inactive | inactive | inactive | inactive | inactive | – | inactive | inactive | inactive | – | –
Nc1nc(-c2ccc([N+](=O)[O-])cc2)cs1 | inactive | inactive | inactive | inactive | inactive | inactive | inactive | inactive | inactive | – | – | inactive | inactive | inactive | – | – | – | – | – | inactive
